Values joined by “and” are separate entries in the source; they are usually repeats but may differ in a detail not shown here. Equal values may be shown once. Results filed as inconclusive are left out. Active and inactive are the calls of the source. The call rests on the fitted dose curve; in most records, active means well fitted activation curve with a large enough effect; inconclusive means small, poorly fitted or top-dose-only effect, or effect the other way; inactive means flat fitted curve, though single readings scatter.
Target: Pyruvate kinase PKM (Homo sapiens) (UniProt P14618)
Test: Secondary assay for Activators of Human Pyruvate Kinase M2 isoform
Settings: purified hPK-M2, LDH-coupled NADH fluorescence kinetic; series mostly up to 57.5 µM; activation: at the top concentration
From the text: Confirmatory assay NIH Chemical Genomics Center [NCGC] Matthew G. Vander Heiden, M.D., Ph.D. [Harvard Medical School, 77 Avenue Louis Pasteur, Boston, MA 02115] NCGC Assay Overview: Human pyruvate kinase muscle 2 (hPK-M2)enzyme was supplied as a highly purified (>95% pure) preparation from Harvard Medical School and a secondary assay was used to evaluate compounds. This assay couples the formation of pyruvate from hPK-M2 using lactate dehydrogenase (LDH) and NADH. The depletion of NADH is followed in a fluorescent-based kinetic assay that follows the formation of pyruvate to lactate, as catalyzed LDH (described by Hannaert et al., 2002)1 Pyruvate kinase substrates, PEP and ADP, were present in the assay at 0.1 mM and 4 mM respectively. In this kinetic assay initial rates were determined by following the fluorescence of NADH depletion.
NCGC Assay Protocol Summary: Three uL of substrate mix (final concentration, 50 mM Tris-Cl pH 8.0, 200 mM KCl, 15 mM MgCl2, 0.1 mM PEP, 4.0 mM ADP, and 0.2 mM NADH) was dispensed into black-solid 1536 well plates. 23 nL of compounds were delivered by a pin tool and 1 uL of enzyme mix (final concentrations, 10 nM hPK-M2 and 1 uM of LDH) was added. Plates were immediately placed in ViewLux (Perkin Elmer) and NADH fluorescence was determined at 30 second exposure intervals for between 3 and 6 minutes. Data were normalized to the uninhibited and EC100 activation using known activators such as fructose-bis-phosphate.

Pyruvate kinase PKM (Homo sapiens), sequence (P14618 whole entry, looked up, canonical isoform): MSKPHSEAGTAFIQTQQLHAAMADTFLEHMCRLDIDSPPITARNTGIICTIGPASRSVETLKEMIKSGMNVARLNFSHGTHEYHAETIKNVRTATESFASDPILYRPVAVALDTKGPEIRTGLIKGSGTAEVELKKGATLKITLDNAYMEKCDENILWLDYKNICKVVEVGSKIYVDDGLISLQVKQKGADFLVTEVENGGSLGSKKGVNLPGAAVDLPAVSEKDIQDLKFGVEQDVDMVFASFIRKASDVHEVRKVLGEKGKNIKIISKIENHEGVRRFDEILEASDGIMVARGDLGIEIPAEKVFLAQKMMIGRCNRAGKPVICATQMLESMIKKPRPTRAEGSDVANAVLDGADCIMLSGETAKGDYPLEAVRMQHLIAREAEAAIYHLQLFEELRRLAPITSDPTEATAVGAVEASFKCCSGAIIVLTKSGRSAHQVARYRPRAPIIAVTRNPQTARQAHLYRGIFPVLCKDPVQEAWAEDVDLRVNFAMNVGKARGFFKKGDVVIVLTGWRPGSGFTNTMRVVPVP

Potency, active:
Cc1cc2[nH]c3c(=O)n(Cc4ccccc4F)ncc3c2s1 708 nM
Cc1cc2c(s1)c1c(C)nn(Cc3ccc(F)cc3)c(=O)c1n2C 2820 nM
CC(O)c1cc2c(s1)c1cnn(Cc3ccccc3F)c(=O)c1n2C (stereo not given) 398 nM
Nc1ccc(S(=O)(=O)N2CCCN(S(=O)(=O)c3ccc4c(c3)OCCO4)CC2)cc1 366 nM
Cn1c2cc(Br)sc2c2cnn(Cc3ccc(F)cc3)c(=O)c21 794 nM
CC(=O)c1cc2c(s1)c1cnn(Cc3ccccc3F)c(=O)c1n2C 158 nM
O=S(=O)(c1ccc2c(c1)OCCO2)N1CCN(S(=O)(=O)c2cc(F)c(F)cc2F)CC1 562 nM
Cn1c2cc([N+](=O)[O-])sc2c2cnn(Cc3ccccc3F)c(=O)c21 251 nM
CSc1cc2c(s1)c1cnn(Cc3cccc(O)c3)c(=O)c1n2C 65.1 nM
C=Cc1cc2c(s1)c1cnn(Cc3ccccc3F)c(=O)c1n2C 562 nM
CC1(C)CCc2cc(S(=O)(=O)N3CCN(S(=O)(=O)c4c(F)cccc4F)CC3)ccc2O1 5.01 µM and 631 nM
Cn1c2cc(Br)sc2c2cnn(Cc3ccc(F)cc3F)c(=O)c21 708 nM
O=S(=O)(c1ccccc1)N1CCN(S(=O)(=O)c2ccc3c(c2)OCCO3)CC1 447 nM
COc1cccc(Cn2ncc3c4sc(S(C)=O)cc4n(C)c3c2=O)c1 (stereo not given) 146 nM
O=S(=O)(c1ccc2c(c1)OCCO2)N1CCN(S(=O)(=O)c2ccccc2F)CC1 316 nM
COc1cc(F)c(S(=O)(=O)N2CCN(S(=O)(=O)c3ccc(NC(C)=O)cc3)CC2)c(F)c1 14600 nM
Nc1ccc(S(=O)(=O)N2CCN(S(=O)(=O)c3c(F)cccc3F)CC2)cc1 410 nM
C[C@@H]1CN(S(=O)(=O)c2ccc3c(c2)OCCO3)CCN1S(=O)(=O)c1c(F)cccc1F 3550 nM
Cc1cc2c(s1)c1cnn(Cc3ccc(F)cc3)c(=O)c1n2C 251 nM
COc1cc(F)c(S(=O)(=O)N2CCCN(S(=O)(=O)c3cccc(NC(C)=O)c3)CC2)c(F)c1 2910 nM
COc1ccc(S(=O)(=O)N2CCN(S(=O)(=O)c3ccc4c(c3)OCCO4)CC2)cc1 562 nM
O=S(=O)(c1ccc2c(c1)OCCO2)N1CCN(S(=O)(=O)c2ccc3c(c2)OCCO3)CC1 398 nM
Cc1ccc(Cn2ncc3c4sc(C)cc4n(C)c3c2=O)cc1 1260 nM
Cn1c2cc(CO)sc2c2cnn(Cc3ccccc3F)c(=O)c21 141 nM
Cn1ccc2cc(S(=O)(=O)N3CCN(S(=O)(=O)c4c(F)cccc4F)CC3)ccc21 1410 nM
COc1cc(F)c(S(=O)(=O)N2CCN(S(=O)(=O)c3ccco3)CC2)c(F)c1 116 nM
CCOC(=O)CCc1cc(F)c(S(=O)(=O)N2CCN(S(=O)(=O)c3ccc4c(c3)OCCO4)CC2)cc1F 10000 nM
Cn1c2cc(S(C)(=O)=O)sc2c2cnn(Cc3ccccc3F)c(=O)c21 447 nM
O=C(O)c1cc(F)c(S(=O)(=O)N2CCN(S(=O)(=O)c3ccc4c(c3)OCCO4)CC2)cc1F 31600 nM
Nc1cccc(S(=O)(=O)N2CCN(S(=O)(=O)c3c(F)cccc3F)CC2)c1 206 nM
O=S(=O)(c1c(F)cccc1F)N1CCN(S(=O)(=O)c2c(F)cccc2F)CC1 126 nM
COC/C=C/c1cc(F)c(S(=O)(=O)N2CCN(S(=O)(=O)c3ccc4c(c3)OCCO4)CC2)cc1F 17800 nM
Cn1c2cc(B(O)O)sc2c2cnn(Cc3c(F)cccc3Cl)c(=O)c21 6310 nM
O=S(=O)(c1ccc2c(c1)OCCO2)N1CCN(S(=O)(=O)c2cc(F)c(Br)cc2F)CC1 708 nM
O=S(=O)(c1cccc(O)c1)N1CCN(S(=O)(=O)c2c(F)cccc2F)CC1 183 nM
COc1cccc(S(=O)(=O)N2CCN(S(=O)(=O)c3ccc4c(c3)OCCO4)CC2)c1 562 nM
COc1ccc(S(=O)(=O)N2CCN(S(=O)(=O)c3ccc(OC)cc3)CC2)cc1 398 nM and 282 nM

activation, inactive:
CCNc1cccc(S(=O)(=O)N2CCN(S(=O)(=O)c3ccc4c(c3)OCCO4)CC2)c1 2.57%
CS(=O)(=O)Nc1cccc(-c2cc(F)c(S(=O)(=O)N3CCN(S(=O)(=O)c4ccc5c(c4)OCCO5)CC3)cc2F)c1 -11.4%
CN(C)c1cccc(S(=O)(=O)N2CCN(S(=O)(=O)c3ccc4c(c3)OCCO4)CC2)c1 -8.86%

— PubChem BioAssay AID1540 (National Center for Advancing Translational Sciences (NCATS), 2009)
